From the supplement of paper PMC3150612
± gives the standard deviation of the averaged measurements.

Columns and labels:
Drosophila melanogaster [1] = assay: olfactory response index (dipstick assay) (fraction of flies (RI; 1 aversion, 0.5 indifferent, 0 attraction)); higher = stronger aversion to the odorant; conditions: odorant concentration: 1% v/v, male
Drosophila melanogaster [2] = assay: as above; conditions: odorant concentration: 1% v/v, female
[3] = genotype (tubulin-GAL4 x UAS-RNAi line; control = progenitor): A5
[4] = genotype (tubulin-GAL4 x UAS-RNAi line; control = progenitor): control
[5] = genotype (tubulin-GAL4 x UAS-RNAi line; control = progenitor): obp 18a
[6] = genotype (tubulin-GAL4 x UAS-RNAi line; control = progenitor): obp 22a
[7] = genotype (tubulin-GAL4 x UAS-RNAi line; control = progenitor): obp 28a
[8] = genotype (tubulin-GAL4 x UAS-RNAi line; control = progenitor): obp 56a
[9] = genotype (tubulin-GAL4 x UAS-RNAi line; control = progenitor): obp 56c
[10] = genotype (tubulin-GAL4 x UAS-RNAi line; control = progenitor): obp 56f
[11] = genotype (tubulin-GAL4 x UAS-RNAi line; control = progenitor): obp 57a
[12] = genotype (tubulin-GAL4 x UAS-RNAi line; control = progenitor): obp 57b
[13] = genotype (tubulin-GAL4 x UAS-RNAi line; control = progenitor): obp 58c
[14] = genotype (tubulin-GAL4 x UAS-RNAi line; control = progenitor): obp 59a
[15] = genotype (tubulin-GAL4 x UAS-RNAi line; control = progenitor): obp 83a
[16] = genotype (tubulin-GAL4 x UAS-RNAi line; control = progenitor): obp 83c
[17] = genotype (tubulin-GAL4 x UAS-RNAi line; control = progenitor): obp 93a
[18] = genotype (tubulin-GAL4 x UAS-RNAi line; control = progenitor): obp 99b
[19] = genotype (tubulin-GAL4 x UAS-RNAi line; control = progenitor): obp 56h
[20] = genotype (tubulin-GAL4 x UAS-RNAi line; control = progenitor): obp 58b

Structure (SMILES) | olfactory response index (Drosophila melanogaster [1]; [3]) | olfactory response index (Drosophila melanogaster [1]; [4]) | olfactory response index (Drosophila melanogaster [1]; [5]) | olfactory response index (Drosophila melanogaster [1]; [6]) | olfactory response index (Drosophila melanogaster [1]; [7]) | olfactory response index (Drosophila melanogaster [1]; [8]) | olfactory response index (Drosophila melanogaster [1]; [9]) | olfactory response index (Drosophila melanogaster [1]; [10]) | olfactory response index (Drosophila melanogaster [1]; [11]) | olfactory response index (Drosophila melanogaster [1]; [12]) | olfactory response index (Drosophila melanogaster [1]; [13]) | olfactory response index (Drosophila melanogaster [1]; [14]) | olfactory response index (Drosophila melanogaster [1]; [15]) | olfactory response index (Drosophila melanogaster [1]; [16]) | olfactory response index (Drosophila melanogaster [1]; [17]) | olfactory response index (Drosophila melanogaster [1]; [18]) | olfactory response index (Drosophila melanogaster [1]; [19]) | olfactory response index (Drosophila melanogaster [2]; [3]) | olfactory response index (Drosophila melanogaster [2]; [4]) | olfactory response index (Drosophila melanogaster [2]; [5]) | olfactory response index (Drosophila melanogaster [2]; [6]) | olfactory response index (Drosophila melanogaster [2]; [7]) | olfactory response index (Drosophila melanogaster [2]; [8]) | olfactory response index (Drosophila melanogaster [2]; [9]) | olfactory response index (Drosophila melanogaster [2]; [10]) | olfactory response index (Drosophila melanogaster [2]; [11]) | olfactory response index (Drosophila melanogaster [2]; [12]) | olfactory response index (Drosophila melanogaster [2]; [20]) | olfactory response index (Drosophila melanogaster [2]; [13]) | olfactory response index (Drosophila melanogaster [2]; [14]) | olfactory response index (Drosophila melanogaster [2]; [15]) | olfactory response index (Drosophila melanogaster [2]; [16]) | olfactory response index (Drosophila melanogaster [2]; [17]) | olfactory response index (Drosophila melanogaster [2]; [18]) | olfactory response index (Drosophila melanogaster [2]; [19])
OCCc1ccccc1 [2-phenylethanol] | 0.116 ± 0.078 | 0.0893 ± 0.051 | 0.0701 ± 0.021 | 0.0651 ± 0.059 | 0.163 ± 0.03 | 0.0222 ± 0.021 | 0.0551 ± 0.048 | 0.0672 ± 0.04 | 0.0379 ± 0.021 | 0.138 ± 0.096 | 0.125 ± 0.076 | 0.155 ± 0.067 | 0.132 ± 0.06 | 0.127 ± 0.051 | 0.135 ± 0.043 | 0.0352 ± 0.025 | 0.106 ± 0.049 | 0.396 ± 0.15 | 0.5 ± 0.2 | 0.117 ± 0.066 | 0.403 ± 0.12 | 0.526 ± 0.051 | 0.299 ± 0.11 | 0.367 ± 0.17 | 0.414 ± 0.076 | 0.128 ± 0.068 | 0.379 ± 0.17 | 0.381 ± 0.17 | 0.166 ± 0.08 | 0.258 ± 0.074 | 0.414 ± 0.058 | 0.437 ± 0.14 | 0.422 ± 0.2 | 0.0815 ± 0.14 | 0.258 ± 0.2
CC(C)=CCC/C(C)=C/CO [geraniol] | 0.228 ± 0.033 | 0.136 ± 0.091 | 0.0872 ± 0.11 | 0.0901 ± 0.081 | 0.177 ± 0.1 | 0.188 ± 0.086 | 0.174 ± 0.038 | 0.175 ± 0.023 | 0.0811 ± 0.02 | 0.0917 ± 0.055 | 0.114 ± 0.049 | 0.441 ± 0.039 | 0.159 ± 0.025 | 0.183 ± 0.099 | 0.412 ± 0.13 | 0.141 ± 0.11 | 0.197 ± 0.18 | 0.71 ± 0.16 | 0.492 ± 0.12 | 0.371 ± 0.15 | 0.367 ± 0.018 | 0.605 ± 0.03 | 0.581 ± 0.099 | 0.295 ± 0.025 | 0.468 ± 0.18 | 0.406 ± 0.12 | 0.504 ± 0.032 | 0.591 ± 0.17 | 0.19 ± 0.12 | 0.565 ± 0.091 | 0.442 ± 0.07 | 0.414 ± 0.034 | 0.593 ± 0.061 | 0.35 ± 0.23 | 0.406 ± 0.18
CCc1cnccn1 [2-ethylpyrazine] | 0.416 ± 0.069 | 0.118 ± 0.067 | 0.0666 ± 0.045 | 0.0894 ± 0.038 | 0.472 ± 0.092 | 0.194 ± 0.068 | 0.206 ± 0.11 | 0.247 ± 0.11 | 0.114 ± 0.085 | 0.0743 ± 0.059 | 0.144 ± 0.016 | 0.385 ± 0.17 | 0.221 ± 0.036 | 0.167 ± 0.082 | 0.342 ± 0.071 | 0.146 ± 0.061 | 0.319 ± 0.058 | 0.581 ± 0.074 | 0.524 ± 0.027 | 0.393 ± 0.2 | 0.435 ± 0.1 | 0.581 ± 0.0069 | 0.409 ± 0.078 | 0.497 ± 0.13 | 0.568 ± 0.16 | 0.304 ± 0.2 | 0.4 ± 0.14 | 0.256 ± 0.14 | 0.419 ± 0.22 | 0.638 ± 0.033 | 0.567 ± 0.092 | 0.522 ± 0.12 | 0.552 ± 0.076 | 0.159 ± 0.089 | 0.492 ± 0.14
Cc1cnccn1 [2-methylpyrazine] | 0.457 ± 0.04 | 0.104 ± 0.039 | 0.178 ± 0.049 | 0.155 ± 0.17 | 0.085 ± 0.043 | 0.176 ± 0.094 | 0.293 ± 0.15 | 0.151 ± 0.066 | 0.238 ± 0.096 | 0.261 ± 0.04 | 0.116 ± 0.1 | 0.397 ± 0.041 | 0.305 ± 0.16 | 0.218 ± 0.18 | 0.111 ± 0.044 | 0.1 ± 0.087 | 0.233 ± 0.078 | 0.623 ± 0.14 | 0.415 ± 0.074 | 0.358 ± 0.17 | 0.394 ± 0.084 | 0.527 ± 0.068 | 0.318 ± 0.099 | 0.458 ± 0.14 | 0.674 ± 0.013 | 0.532 ± 0.066 | 0.543 ± 0.082 | 0.159 ± 0.054 | 0.304 ± 0.15 | 0.552 ± 0.3 | 0.478 ± 0.062 | 0.431 ± 0.12 | 0.506 ± 0.13 | 0.381 ± 0.059 | 0.393 ± 0.099
CC(=O)OCCC(C)C [isoamyl acetate] | 0.156 ± 0.046 | 0.228 ± 0.095 | 0.362 ± 0.29 | 0.238 ± 0.1 | 0.237 ± 0.067 | 0.419 ± 0.15 | 0.373 ± 0.16 | 0.58 ± 0.23 | 0.192 ± 0.015 | 0.215 ± 0.071 | 0.173 ± 0.11 | 0.629 ± 0.17 | 0.339 ± 0.15 | 0.321 ± 0.13 | 0.343 ± 0.14 | 0.23 ± 0.083 | 0.348 ± 0.16 | 0.442 ± 0.16 | 0.707 ± 0.066 | 0.34 ± 0.095 | 0.625 ± 0.1 | 0.488 ± 0.25 | 0.665 ± 0.19 | 0.832 ± 0.067 | 0.497 ± 0.18 | 0.465 ± 0.13 | 0.583 ± 0.29 | 0.364 ± 0.2 | 0.471 ± 0.14 | 0.733 ± 0.07 | 0.594 ± 0.099 | 0.6 ± 0.054 | 0.702 ± 0.097 | 0.499 ± 0.14 | 0.659 ± 0.12
CCC/C=C/C=O [(E)-2-hexenal] | 0.565 ± 0.14 | 0.681 ± 0.13 | 0.494 ± 0.13 | 0.655 ± 0.11 | 0.672 ± 0.07 | 0.763 ± 0.079 | 0.618 ± 0.13 | 0.657 ± 0.065 | 0.555 ± 0.15 | 0.718 ± 0.037 | 0.732 ± 0.052 | 0.666 ± 0.0073 | 0.663 ± 0.1 | 0.67 ± 0.085 | 0.782 ± 0.14 | 0.29 ± 0.16 | 0.55 ± 0.12 | 0.723 ± 0.11 | 0.804 ± 0.15 | 0.724 ± 0.12 | 0.811 ± 0.14 | 0.753 ± 0.051 | 0.892 ± 0.028 | 0.768 ± 0.1 | 0.727 ± 0.076 | 0.843 ± 0.1 | 0.794 ± 0.18 | 0.703 ± 0.057 | 0.715 ± 0.11 | 0.767 ± 0.13 | 0.779 ± 0.088 | 0.837 ± 0.1 | 0.848 ± 0.054 | 0.529 ± 0.24 | 0.665 ± 0.17
COC(=O)c1ccccc1O [methyl salicylate] | 0.331 ± 0.2 | 0.13 ± 0.099 | 0.0711 ± 0.077 | 0.179 ± 0.09 | 0.249 ± 0.1 | 0.161 ± 0.056 | 0.181 ± 0.16 | 0.173 ± 0.11 | 0.038 ± 0.036 | 0.193 ± 0.15 | 0.159 ± 0.068 | 0.368 ± 0.047 | 0.225 ± 0.13 | 0.14 ± 0.032 | 0.294 ± 0.18 | 0.108 ± 0.042 | 0.147 ± 0.04 | 0.49 ± 0.19 | 0.558 ± 0.091 | 0.114 ± 0.14 | 0.486 ± 0.086 | 0.384 ± 0.081 | 0.523 ± 0.13 | 0.27 ± 0.14 | 0.295 ± 0.068 | 0.356 ± 0.1 | 0.384 ± 0.23 | 0.287 ± 0.066 | 0.381 ± 0.22 | 0.616 ± 0.093 | 0.454 ± 0.19 | 0.654 ± 0.066 | 0.491 ± 0.02 | 0.308 ± 0.16 | 0.63 ± 0.22
